Assay results reported in PubChem BioAssay (Tox21).
Several values for one entry are separate records, joined by “and”; a condition that tells them apart may be missing. Equal values may be shown once. Results filed as inconclusive are left out. A call without a number means that no potency is given here. The source holds several records for some structures; these can differ, active in one and inactive in another. Activity calls are given as the source filed them. The call rests on the fitted dose curve; in most records, active means well fitted curve in the direction sought with a large enough effect in the repeat runs; inconclusive means weak or mixed curves; inactive means no such curve, though single readings can be large; an effect the other way counts as inactive or inconclusive.

Assays:
[1] = A CellTox Green Cytotoxicity Assay to monitor cytotoxicity in HEK293 cells - 32 hour (AID 1224881); further: nearly all actives have a fitted effect of over 40% in size; further: potency means the concentration at half of the fitted maximal effect
Outline: (§1)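 Cytotoxicity was tracked continuously in HEK293 cells by a DNA-binding dye excluded from viable cells. Compounds were transferred in DMSO 5 h after seeding; fluorescence was recorded at intervals up to 40 h.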

[2] = A CellTox Green Cytotoxicity Assay to monitor cytotoxicity in HepG2 cells - 0 hour (AID 1224882); further: nearly all actives have a fitted effect of over 35% in size
Outline: (§2)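 Real-time, homogeneous cytotoxicity readout: dead-cell DNA staining by CellTox Green in HepG2 monolayers, fluorescence measured at timed intervals up to 40 h of continuous compound exposure.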

[3] = A CellTox Green Cytotoxicity Assay to monitor cytotoxicity in HepG2 cells - 32 hour (AID 1224883); further: nearly all actives have a fitted effect of over 50% in size; further: potency means the concentration at half of the fitted maximal effect
Outline: as §2

[4] = A CellTox Green Cytotoxicity Assay to monitor cytotoxicity in HEK293 cells - 8 hour (AID 1224884); further: nearly all actives have a fitted effect of over 35% in size; further: potency means the concentration at half of the fitted maximal effect
Outline: as §1

[5] = qHTS RealTime-Glo MT Cell Viability Assay in HepG2 cells - 16 hour (AID 1224885); further: nearly all actives have a fitted effect of over 50% in size; further: potency means the concentration at half of the fitted maximal effect
Outline: (§3)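 Viability was tracked continuously by NanoLuc luminescence from prosubstrate reduced by living HepG2 cells, at successive time points over 40 h of compound exposure. Cells with reagent were preincubated 5 h at 37 °C before compound addition.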

[6] = qHTS RealTime-Glo MT Cell Viability Assay in HEK293 cells - 24 hour (AID 1224886); further: nearly all actives have a fitted effect of over 50% in size; further: potency means the concentration at half of the fitted maximal effect; on activity change, negative = cytotoxicity: top concentration of the series differs between compounds
Outline: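 Viability tracked continuously by luminescence as live cells reduce a prosubstrate for NanoLuc; HEK293 cells preincubated 5 h, compound-treated at 37 C, and read at 0, 8, 16, 24, 32 and 40 h.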

[7] = A CellTox Green Cytotoxicity Assay to monitor cytotoxicity in HEK293 cells - 16 hour (AID 1224888); further: nearly all actives have a fitted effect of over 35% in size; further: potency means the concentration at half of the fitted maximal effect
Outline: as §1

[8] = A CellTox Green Cytotoxicity Assay to monitor cytotoxicity in HepG2 cells - 8 hour (AID 1224890); further: nearly all actives have a fitted effect of over 45% in size; further: potency means the concentration at half of the fitted maximal effect
Outline: as §2

[9] = qHTS RealTime-Glo MT Cell Viability Assay in HepG2 cells - 0 hour (AID 1224889); further: nearly all actives have a fitted effect of over 50% in size
Outline: as §3

[10] = qHTS RealTime-Glo MT Cell Viability Assay in HEK293 cells - 8 hour (AID 1224887); further: nearly all actives have a fitted effect of over 50% in size; further: potency means the concentration at half of the fitted maximal effect; on activity change, negative = cytotoxicity: top concentration of the series differs between compounds
Outline: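 Nonlytic bioluminescent viability monitoring. HEK293 at 600 cells/well with reagent; 5 h settle; compound transfer by pintool; plates held at 37 C and read at set time points.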

Compound	Potency [1]	Potency [2]	Potency [3]	Potency [4]	Potency [5]	Potency [6]	Potency [7]	Potency [8]	cytotoxicity [2]	cytotoxicity increase [4]	activity change, negative = cytotoxicity [9]	Potency [10]	Potency [9]
CCCCCCCCCCCCCCCC[N+](C)(C)C	23.7 µM (active) and 43.6 µM (active) and 23.9 µM (active)	inactive	21.1 µM (active) and 19 µM (active)	21.1 µM (active) and 49 µM (active)	inactive and 54.9 µM (active) and 23.9 µM (active)	9.42 µM (active) and 21.9 µM (active) and 9.52 µM (active)	23.7 µM (active) and 49 µM (active) and 19 µM (active)	54.9 µM (active) and 21.3 µM (active)					
CN(C)C(=S)[S-].CN(C)C(=S)[S-].[Cu+2]	2.38 µM (active)		2.99 µM (active)		3.77 µM (active)	1.34 µM (active)	2.38 µM (active)		0.299% [at 15.8 µM] (inactive)	-12.4% [at 15.8 µM] (inactive)	-22.4% [at 15.8 µM] (inactive)		
Cc1cc(C(F)(C(F)(F)F)C(F)(F)F)ccc1NC(=O)c1cccc(I)c1C(=O)NC(C)(C)CS(C)(=O)=O	inactive	inactive	inactive	inactive	inactive		inactive	inactive				inactive	inactive
[CH3][Hg][Cl]	7.74 µM (active)	inactive	12.3 µM (active)	inactive	10.9 µM (active)	4.89 µM (active)		15.5 µM (active)				6.9 µM (active)	inactive
BrC(Br)Br	inactive	inactive	inactive	inactive	inactive	inactive	inactive	inactive					inactive
c1ccc2c(c1)[nH]c1cnccc12	inactive	inactive	inactive	inactive	inactive	inactive		inactive				inactive	inactive
C[C@]12Cc3nonc3C[C@@H]1CC[C@@H]1[C@@H]2CC[C@@]2(C)[C@H]1CC[C@]2(C)O	inactive	inactive	inactive	inactive	inactive	19 µM (active)	inactive	inactive					inactive
Cc1cc(C)cc(OP(=O)(Oc2cc(C)cc(C)c2)Oc2cc(C)cc(C)c2)c1	inactive	inactive	inactive	inactive	inactive	inactive		inactive					inactive
CCCCCCCCCCCCCCC(Br)C(=O)O (centres undefined)	inactive	inactive	17.4 µM (active)	inactive	inactive	inactive	inactive	inactive					
COP(=S)(OC)Oc1cc(Cl)c(Br)cc1Cl	inactive	inactive	inactive	inactive	inactive	inactive	inactive	inactive				inactive	
Cn1[nH]nnc1=S	inactive	inactive	inactive	inactive	inactive	inactive	inactive	inactive					inactive
NC(=O)c1ccc(N)nc1	inactive	inactive	inactive	inactive	inactive		inactive	inactive				inactive	inactive
CCc1ccccc1C	inactive	inactive	inactive	inactive	inactive	inactive		inactive				inactive	inactive
CN(C)CCc1c[nH]c2ccc(O)cc12	inactive	inactive	inactive	inactive	inactive	inactive		inactive				inactive	inactive
CCCCCCCCCC[N+](C)(C)CCCCCCCCCC	17.4 µM (active)	inactive	9.77 µM (active)	17.4 µM (active)	11 µM (active)	1.74 µM (active)	17.4 µM (active)	19.5 µM (active)				21.9 µM (active)	
CCS(=O)(=O)c1cccnc1S(=O)(=O)NC(=O)Nc1nc(OC)cc(OC)n1	inactive	inactive	inactive	inactive	inactive	inactive	inactive	inactive					inactive
O=C(CCl)C(Cl)Cl	27.8 µM (active)	inactive	55.5 µM (active)	inactive	inactive	17.5 µM (active)	inactive	inactive					inactive
ClC(Cl)=C(Cl)Cl	inactive	inactive	inactive	inactive	inactive	inactive	inactive	inactive					
Oc1ccc(C(c2ccc(O)cc2)(C(F)(F)F)C(F)(F)F)cc1	43.4 µM (active) and inactive	inactive	54.7 µM (active) and 54.9 µM (active)	inactive	inactive	43.4 µM (active)	inactive						inactive
N#CNC#N	inactive	inactive	inactive	inactive	inactive	inactive	inactive	inactive				inactive	
Cc1ccc(C(=O)Cl)cc1	inactive	inactive	inactive	inactive	inactive	inactive	inactive	inactive					inactive
Oc1ccccc1Br	inactive	inactive	inactive	inactive	inactive	inactive		inactive				inactive	inactive
CC[C@H]1C[C@@H]2C[C@H]3c4[nH]c5ccc(OC)cc5c4CCN(C2)[C@@H]13	inactive	inactive	54 µM (active)	inactive	inactive		inactive					inactive	inactive
Cc1cccc(OP(=O)(Oc2cccc(C)c2)Oc2cccc(C)c2)c1	inactive	inactive	inactive	inactive	inactive	inactive						inactive	inactive

Compound	Potency [1]	Potency [2]	Potency [3]	Potency [4]	Potency [5]	Potency [6]	Potency [7]	Potency [8]	cytotoxicity [2]	cytotoxicity increase [4]	activity change, negative = cytotoxicity [9]	Potency [10]	Potency [9]
CC(C)OS(C)(=O)=O	inactive	inactive	inactive	inactive	inactive	inactive		inactive				inactive	
N#CSCSC#N	43.2 µM (active)	inactive	39.8 µM (active) and 17.2 µM (active)	inactive	56.2 µM (active) and 19.3 µM (active)	12.6 µM (active) and 19.3 µM (active)		34.3 µM (active)					
C[As+](C)(C)CC(=O)[O-]	inactive	inactive	inactive	inactive	inactive	inactive						inactive	inactive
COCC(=O)N(c1c(C)cccc1C)[C@H](C)C(=O)OC	inactive	inactive	inactive	inactive	inactive	inactive		inactive				inactive	inactive
Clc1ccc(COC(Cn2ccnc2)c2ccc(Cl)cc2Cl)cc1 (centres undefined)	45.7 µM (active) and 54.7 µM (active) and inactive	inactive	45.7 µM (active) and 54.7 µM (active) and 15.1 µM (active)	inactive	43.5 µM (active)	18.2 µM (active) and 21.8 µM (active)		inactive and 54.7 µM (active)				20.4 µM (active) and 21.8 µM (active)	inactive
c1ccc(OCC2CO2)cc1 (centres undefined)	inactive	inactive	inactive	inactive	inactive	inactive		inactive				inactive	
C[C@@H](Oc1ccc(Cl)cc1Cl)C(=O)O	inactive	inactive	inactive	inactive	inactive	inactive		inactive				inactive	inactive
Oc1ccc(C(=C(Cl)Cl)c2ccc(O)cc2)cc1	inactive	inactive	inactive	inactive	inactive	38.8 µM (active)	inactive	inactive					inactive
O=C1C=CC(=O)c2ccccc21	6.16 µM (active)	inactive	12.3 µM (active)	inactive	19.5 µM (active)	5.49 µM (active)		15.5 µM (active)					
Nc1ccc([N+](=O)[O-])cc1Cl	inactive	inactive	inactive	inactive	inactive	inactive							inactive
Oc1ccc(I)cc1	inactive	inactive	inactive	inactive		inactive		inactive				inactive	inactive
CC(=[OH+])/C=C(/C)[O-].CC(=[OH+])/C=C(\C)[O-].CC(=[OH+])/C=C(\C)[O-].[Fe]	inactive	inactive	inactive	inactive		inactive	inactive	inactive				inactive	
Clc1ccc(C(c2ccccc2Cl)C(Cl)(Cl)Cl)cc1 (centres undefined)	55.3 µM (active) and inactive	inactive	inactive	inactive		49.3 µM (active) and inactive	inactive					49.3 µM (active) and inactive	inactive
CCCCCCCCCBr	inactive	inactive	inactive	inactive		inactive	inactive	inactive				inactive	inactive
ClC1=C(Cl)C2(Cl)C3C(Cl)C=CC3C1(Cl)C2(Cl)Cl (centres undefined)	55.2 µM (active) and 49 µM (active)	inactive	54.9 µM (active)	55.2 µM (active) and 49 µM (active)		43.8 µM (active) and 49 µM (active)	55.2 µM (active) and 49 µM (active)					43.8 µM (active) and 43.6 µM (active)	inactive
CCCCCCCCCCCCCCCC[n+]1ccccc1	34.2 µM (active) [middle of 4 runs]	inactive	15.5 µM (active) [middle of 4 runs]	49 µM (active) [middle of 4 runs]		9.52 µM (active) [middle of 4 runs]	49 µM (active) [middle of 4 runs]	49 µM (active) and 48.3 µM (active) and 16.9 µM (active)				45.7 µM (active) and 54.9 µM (active) and 54.2 µM (active)	inactive
Nc1ccc(Cc2ccc(N)c(Cl)c2)cc1Cl	inactive	inactive	inactive	inactive		26.6 µM (active)		inactive				29.9 µM (active)	
CN(C)C(=S)S	8.88 µM (active) and 3.07 µM (active) and 6.92 µM (active)	inactive	17.7 µM (active) and 5.45 µM (active) and 11 µM (active)	inactive		11.2 µM (active) and 1.73 µM (active) and 11 µM (active)	inactive	inactive				inactive	inactive
COc1ccc(/C(=C/C(=O)N2CCOCC2)c2ccc(Cl)cc2)cc1OC	inactive	inactive	inactive	inactive	inactive			inactive					
Cc1c(Cl)c(=O)oc2cc(OP(=O)(OCCCl)OCCCl)ccc12	inactive	inactive	inactive	inactive	inactive		inactive	inactive					inactive
COc1cc(N)c(Cl)cc1C(=O)NC1CN2CCC1CC2 (centres undefined)	inactive	inactive	inactive	inactive		inactive	inactive	inactive				inactive	
O=[N+]([O-])c1ccc(Oc2ccc(C(F)(F)F)cc2[N+](=O)[O-])cc1	inactive	inactive	inactive	inactive		15.5 µM (active)	inactive	inactive				19.5 µM (active)	inactive
COc1ccc(OC)c(C=O)c1	inactive	inactive	inactive	inactive	inactive		inactive	inactive					inactive
